“And” between values parts separate entries of the source, which are not always exact repeats. Identical values can stand only once. The source made the active and inactive calls.
Experiments:
Albumin (Bos taurus) = Albumin (Bos taurus) (UniProt P02769); test: compounds binding labelled BSA control protein – biochemical, small-molecule microarray, Alexa647 label, 635/667 nm fluorescence, artefact control for SMM control protein annotation, profiling panel (AID 1118); details: BSA-A647 binding, fluorescence 635 nm, higher = more signal;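 note: score merges 667 nm emission intensity and signal-to-noise per printed compound spot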
Albumin (Bos taurus), sequence (P02769 whole entry, looked up): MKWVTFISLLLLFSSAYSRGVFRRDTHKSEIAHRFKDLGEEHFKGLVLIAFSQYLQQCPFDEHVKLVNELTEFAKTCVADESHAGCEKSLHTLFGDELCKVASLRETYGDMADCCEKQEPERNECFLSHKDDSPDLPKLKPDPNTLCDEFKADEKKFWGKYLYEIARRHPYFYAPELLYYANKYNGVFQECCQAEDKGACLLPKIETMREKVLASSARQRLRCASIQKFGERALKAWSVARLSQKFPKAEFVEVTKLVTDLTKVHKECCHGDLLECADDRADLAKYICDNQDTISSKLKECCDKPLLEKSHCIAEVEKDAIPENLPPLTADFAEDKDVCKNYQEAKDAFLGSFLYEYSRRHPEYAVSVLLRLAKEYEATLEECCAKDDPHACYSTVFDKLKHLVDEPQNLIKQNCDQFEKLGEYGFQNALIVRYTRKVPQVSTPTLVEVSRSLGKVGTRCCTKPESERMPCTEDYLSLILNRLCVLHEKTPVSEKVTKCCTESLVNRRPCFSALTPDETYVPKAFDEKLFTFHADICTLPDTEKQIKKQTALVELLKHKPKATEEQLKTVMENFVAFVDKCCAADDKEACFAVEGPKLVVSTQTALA

[1] = probe aXIP binding to arrayed compounds – biochemical, NeuroSMM set, 635/667 nm fluorescence, primary screen (AID 1119); details: small-molecule microarray, higher = more signal, called active from +8 up or from −8 down;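 note: probe is the protein aXip251-270 applied at 1 µg/mL to compound-printed slides; binding of probe to printed compounds measured as 667 nm fluorescence plus signal to noise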
[2] = probe aNOTCH3 binding on compound microarray – biochemical, small-molecule microarray, 635/667 nm fluorescence, primary screen (AID 1120); details: higher = more signal;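 note: probe is a biotin-tagged antibody raised against NOTCH3 rather than NOTCH3 protein; score merges spot fluorescence near 667 nm with spot signal to noise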
[3] = probe aNOTCH2 binding on compound microarray – biochemical, small-molecule microarray, 635/667 nm fluorescence, primary screen (AID 1121); details: higher = more signal;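 note: score merges feature fluorescence read at 667 nm with its signal to noise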
[4] = molecular target: Carbonic anhydrase 2 (Homo sapiens) (UniProt P00918); test: compounds binding carbonic anhydrase 2 – biochemical, small-molecule microarray, Alexa647-labelled CAII, profiling panel (AID 1122); details: CAII-A647 binding fluorescence, higher = more signal
[5] = COS7 lysate on small-molecule microarray, probe aHis, 635 nm (AID 1123); details: COS7 cell lysate, fluorescence, higher = more signal;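 note: z-score combines 667nm fluorescence intensity with signal-to-noise per printed compound spot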
[6] = probe aLAP1 signal on lysate-treated microarray – cell lysate, small-molecule microarray, COS7 lysate, primary screen (AID 1124); details: probe aLAP1, fluorescence, higher = more signal;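 note: lysate comes from COS7 cells expressing LAP1 and is applied at 0.3 µg/mL; score merges spot fluorescence near 667 nm with signal-to-noise over triplicate slides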
Sam68 (KHDRBS1) = test: compounds binding KHDRBS1 protein – biochemical, small-molecule microarray, 635 nm fluorescence, primary screen (AID 1125); details: higher = more signal;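 note: score merges 667 nm channel intensity with signal to noise over triplicate slides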
[7] = test system: Chordin-like protein 2 (CHRDL2); test: compounds binding chordin-like 2 – biochemical, small-molecule microarray, 635 nm fluorescence, primary screen (AID 1126); details: fluorescence 635 nm, higher = more signal;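 note: printed compound slides probed with Chrdl2 protein at 4 µg/mL for 1 h at 4 C; score merges 667 nm emission intensity with signal to noise over three replicate slides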
[8] = molecular target: Concanavalin-A (Canavalia ensiformis) (UniProt P02866); test: compounds binding concanavalin A lectin – biochemical, small-molecule microarray, Alexa647 label, 635 nm, artefact control for SMM control protein annotation, primary screen (AID 1127); details: ConA-A647 binding fluorescence, higher = more signal;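 note: z combines 667 nm emission intensity with signal-to-noise across three replicate slides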
Concanavalin-A (Canavalia ensiformis), sequence (P02866 whole entry, looked up): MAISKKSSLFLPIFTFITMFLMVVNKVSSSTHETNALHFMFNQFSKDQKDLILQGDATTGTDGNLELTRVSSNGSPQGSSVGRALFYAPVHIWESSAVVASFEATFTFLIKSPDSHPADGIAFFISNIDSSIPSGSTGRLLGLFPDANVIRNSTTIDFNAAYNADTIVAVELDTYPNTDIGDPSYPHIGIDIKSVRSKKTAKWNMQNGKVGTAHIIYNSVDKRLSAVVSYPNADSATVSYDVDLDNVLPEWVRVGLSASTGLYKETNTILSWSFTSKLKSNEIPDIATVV

[9] = compounds binding Alexa647 anti-His antibody – biochemical, small-molecule microarray, 635 nm fluorescence, artefact control for SMM control protein annotation, primary screen (AID 1128); details: higher = more signal;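 note: score merges feature fluorescence with signal-to-noise for each printed compound spot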
[10] = test system: Human papillomavirus type 1a E7 protein (residues 1-88); test: HPV1a E7 small-molecule binders, primary screen, biochemical, small-molecule microarray, residues 1-88, 635 nm (AID 1129); details: small-molecule microarray binding, fluorescence 635 nm; higher = more signal
[11] = molecular target: Focal adhesion kinase 1 (Homo sapiens) (UniProt Q05397); test: PTK2 protein binding on printed compound slides – biochemical, small-molecule microarray, 635/667 nm fluorescence, BSA, DTT, primary screen (AID 1130); details: 635 nm fluorescence, higher = more signal;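 note: composite of spot emission at 667 nm and signal to noise over triplicate slides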
Focal adhesion kinase 1 (Homo sapiens), sequence (Q05397 whole entry, looked up): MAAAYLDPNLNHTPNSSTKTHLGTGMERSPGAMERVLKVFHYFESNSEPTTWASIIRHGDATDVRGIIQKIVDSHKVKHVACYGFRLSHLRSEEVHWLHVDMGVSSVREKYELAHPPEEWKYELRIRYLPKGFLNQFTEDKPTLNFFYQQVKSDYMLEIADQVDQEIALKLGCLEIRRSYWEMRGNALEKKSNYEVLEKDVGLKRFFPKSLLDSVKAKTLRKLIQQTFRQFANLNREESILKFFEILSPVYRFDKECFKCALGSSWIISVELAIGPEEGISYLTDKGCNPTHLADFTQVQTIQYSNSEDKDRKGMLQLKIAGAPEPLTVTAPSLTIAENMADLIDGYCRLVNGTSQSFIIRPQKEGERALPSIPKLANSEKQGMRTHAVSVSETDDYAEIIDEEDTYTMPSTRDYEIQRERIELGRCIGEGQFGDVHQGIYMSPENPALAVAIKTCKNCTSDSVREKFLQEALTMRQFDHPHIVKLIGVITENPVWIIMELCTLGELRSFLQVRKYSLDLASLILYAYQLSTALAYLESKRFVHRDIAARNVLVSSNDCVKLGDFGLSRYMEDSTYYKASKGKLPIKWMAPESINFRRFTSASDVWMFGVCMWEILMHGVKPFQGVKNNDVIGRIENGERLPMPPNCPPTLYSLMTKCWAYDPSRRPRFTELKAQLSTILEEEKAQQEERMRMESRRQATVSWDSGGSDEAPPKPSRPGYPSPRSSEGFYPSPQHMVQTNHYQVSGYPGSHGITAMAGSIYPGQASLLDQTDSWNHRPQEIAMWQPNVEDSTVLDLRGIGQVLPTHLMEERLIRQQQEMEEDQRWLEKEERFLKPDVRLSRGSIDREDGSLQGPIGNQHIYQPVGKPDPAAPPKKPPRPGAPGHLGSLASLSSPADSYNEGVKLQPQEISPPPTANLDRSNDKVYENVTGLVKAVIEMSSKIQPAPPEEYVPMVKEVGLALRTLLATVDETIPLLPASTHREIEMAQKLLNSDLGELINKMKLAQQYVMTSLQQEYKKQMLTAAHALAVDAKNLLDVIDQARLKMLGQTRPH

[12] = test system: Fibrinogen (Alexa647-labelled); test: Alexa647-fibrinogen binding to printed small molecules – biochemical, small-molecule microarray, 635/667 nm fluorescence, artefact control for SMM control-protein annotation, profiling panel (AID 1131); details: fibrinogen-A647 binding fluorescence, higher = more signal;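 note: z-score merges 667 nm fluorescence with per-spot signal-to-noise over triplicate slides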
[13] = molecular target: Follistatin (Homo sapiens) (UniProt P19883); test: FST protein binding to printed compounds – biochemical, small-molecule microarray, 635/667 nm fluorescence, primary screen (AID 1132); details: 635 nm fluorescence, higher = more signal
Follistatin (Homo sapiens), sequence (P19883 whole entry, looked up): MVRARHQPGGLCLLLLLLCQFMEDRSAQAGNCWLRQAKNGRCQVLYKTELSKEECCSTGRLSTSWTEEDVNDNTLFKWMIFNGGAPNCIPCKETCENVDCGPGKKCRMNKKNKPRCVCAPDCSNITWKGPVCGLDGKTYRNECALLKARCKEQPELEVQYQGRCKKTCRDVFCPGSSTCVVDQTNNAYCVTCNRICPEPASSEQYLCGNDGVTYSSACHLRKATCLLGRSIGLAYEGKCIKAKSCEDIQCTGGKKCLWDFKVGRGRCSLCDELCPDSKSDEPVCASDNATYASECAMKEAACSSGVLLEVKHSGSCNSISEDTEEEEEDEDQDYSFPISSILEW

[14] = molecular target: Fibroblast growth factor 2 (Homo sapiens) (UniProt P09038); test: basic fibroblast growth factor binding to printed compounds – biochemical, small-molecule microarray, 635/667 nm fluorescence, primary screen (AID 1133); details: FGF2, fluorescence 635/667, higher = more signal
Fibroblast growth factor 2 (Homo sapiens), sequence (P09038 whole entry, looked up): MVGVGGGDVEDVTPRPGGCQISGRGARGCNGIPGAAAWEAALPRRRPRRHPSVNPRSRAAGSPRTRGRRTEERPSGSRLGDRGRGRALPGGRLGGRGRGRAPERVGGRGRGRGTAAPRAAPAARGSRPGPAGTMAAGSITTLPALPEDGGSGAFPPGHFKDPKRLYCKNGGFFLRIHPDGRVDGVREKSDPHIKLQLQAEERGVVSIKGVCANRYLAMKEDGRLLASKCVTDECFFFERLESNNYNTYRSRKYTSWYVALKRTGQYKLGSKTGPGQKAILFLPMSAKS

[15] = JC-1 mitochondrial potential readout, lung cancer cells – cell-based, A549, JC-1 fluorescence, basal, 24 h, 100 nL, profiling panel (AID 1138); details: higher = more signal;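 note: A549 lung adenocarcinoma cells under basal conditions with no added stimulus; test concentration not given here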
Lefty1 = Lefty1 protein binding to printed compounds – biochemical, small-molecule microarray, 635/667 nm fluorescence, primary screen (AID 1139); details: fluorescence 635/667, higher = more signal
[16] = test system: wheat germ agglutinin (Triticum aestivum), Alexa647-labelled; test: Alexa647-WGA lectin binding to printed small molecules – biochemical, small-molecule microarray, 635/667 nm fluorescence, artefact control for SMM control-protein annotation, profiling panel (AID 1140); details: WGA-A647 binding, 635 nm fluorescence, higher = more signal;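 note: score merges 667 nm feature emission with signal to noise over triplicate slides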
[17] = molecular target: Luciferin 4-monooxygenase (Photinus pyralis) (UniProt P08659); test: inhibition of purified Photinus pyralis luciferase – biochemical, luminescence, purified enzyme, 2006 set, primary screen (AID 1141); details: purified firefly luciferase, SteadyGlo luminescence, 30 min; higher = more signal, called active from +8 up or from −8 down;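 note: cell-free assay with purified firefly luciferase at 100 ng per well in PBS; test concentration not given here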
Luciferin 4-monooxygenase (Photinus pyralis), sequence (P08659 whole entry, looked up): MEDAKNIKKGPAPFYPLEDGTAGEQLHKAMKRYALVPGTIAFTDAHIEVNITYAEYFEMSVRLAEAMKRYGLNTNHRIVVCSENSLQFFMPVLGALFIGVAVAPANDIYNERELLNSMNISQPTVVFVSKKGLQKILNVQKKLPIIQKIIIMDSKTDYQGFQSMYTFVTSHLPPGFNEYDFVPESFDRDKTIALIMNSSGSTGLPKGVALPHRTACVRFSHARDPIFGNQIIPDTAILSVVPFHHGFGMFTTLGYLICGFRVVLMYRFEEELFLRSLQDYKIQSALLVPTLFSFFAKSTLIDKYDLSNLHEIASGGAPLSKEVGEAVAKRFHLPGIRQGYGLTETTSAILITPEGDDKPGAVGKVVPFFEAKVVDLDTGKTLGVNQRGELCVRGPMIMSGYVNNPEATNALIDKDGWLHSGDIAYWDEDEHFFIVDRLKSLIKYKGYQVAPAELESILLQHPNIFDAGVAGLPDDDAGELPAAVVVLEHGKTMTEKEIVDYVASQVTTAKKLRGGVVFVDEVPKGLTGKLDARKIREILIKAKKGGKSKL

Row | Structure (SMILES) | composite z-score (Albumin (Bos taurus)) | composite Z-score [1] | composite z-score [2] | composite z-score [3] | composite z-score [4] | composite z-score [5] | composite z-score [6] | composite z-score (Sam68 (KHDRBS1)) | composite z-score [7] | composite z-score [8] | composite z-score [9] | composite z-score [10] | composite z-score [11] | composite z-score [12] | composite z-score [13] | composite z-score [14] | z-score [15] | composite z-score (Lefty1) | composite z-score [16] | z-score [17]
1 | CCOC(=O)C[C@H]1[C@H](OC(=O)c2ccccc2-c2ccccc2)[C@@H](NC(=O)c2ccccc2)c2cc(OCCCO)ccc2N1C(=O)c1ccc2ccccc2n1 | 0.369 and 0.645 | 0.095 (inactive) and 0.291 (inactive) | 0.0223 and 0.228 | -0.0073 and -0.0357 | 0.348 and 0.0749 | 0.25 and 0.958 | 0.0741 and 0.356 | 0.443 and 1.2 | 0.243 and 0.175 | 0.436 and 1.04 | 0.861 and 1.4 | 0.547 and 0.311 | -0.0011 and 0.466 | 0.0271 and 0.432 | 0.41 and 1.12 | 0.566 and 0.845 | 1.1 and 0.202 | 0.513 and 0.934 | 0.692 and 0.31 | -0.233 (inactive) and -0.818 (inactive)
2 | CC(C)=CCCC(C)=CCON=C1C[C@@H](O)[C@@H](O)[C@@H]2[C@@H]3C(=O)N([C@@H](C)c4ccccc4)C(=O)[C@@H]3CC[C@H]12 | 0.799 | -0.501 (inactive) | -0.0048 | 0.296 | 0.206 | 1.37 | 0.308 | 1.12 | 1.03 | 0.0996 | 0.798 | 1.01 | 0.89 | 0.558 | 0.676 | 0.364 | 0.824 | 0.581 | 0.324 | -0.677 (inactive)
3 | C[N+](C)(C)CCCCCCNC(=O)[C@@H]1C[C@@H]2C(=O)N[C@@H](CCCC[N+](C)(C)C)C(=O)N2[C@@H]1c1ccc(O)cc1 | -0.595 and 0.0621 | 0.722 (inactive) and 0.318 (inactive) | -0.0918 and 0.0016 | -0.164 and -0.147 | 0.747 and 0.82 | -0.251 and 0.233 | 0.774 and 0.322 | -0.351 and 0.428 | 0.952 and 0.671 | 0.197 and 0.299 | 0.582 and 1.21 | -0.694 and 0.212 | -0.169 and -0.133 | -1.44 and -0.95 | 1.39 and 1.34 | 1.47 and 1.44 | -0.0687 and -0.662 | 0.914 and 1.04 | -0.187 and -0.088 | 0.547 (inactive) and 0.58 (inactive)
4 | C[N+](C)(C)CCCCCCNC(=O)[C@H]1C[C@H]2C(=O)N[C@@H](CCCC[N+](C)(C)C)C(=O)N2[C@H]1c1cccc(OCCO)c1 | -0.239 and -0.101 | 0.891 (inactive) and -0.166 (inactive) | -0.0647 and 0.203 | -0.148 and 0.046 | 0.655 and 0.419 | 0.897 and 0.214 | 0.479 and 0.285 | 0.861 and 0.669 | 1.22 and 1.04 | 0.606 and 0.352 | 1.91 and 1.46 | 0.516 and -0.266 | -0.063 and 0.0884 | 0.638 and -0.338 | 1.39 and 1.43 | 1.82 and 1.66 | 0.357 and -0.307 | 1.59 and 0.768 | 0.348 and 0.29 | -0.0709 (inactive) and 0.15 (inactive)
5 | C=CCN(C(=O)C(c1cccs1)N(C(=O)/C=C\C(=O)O)c1ccc(CCO)cc1)c1ccc(OC)cc1 (stereo not given) | 0.254 and -1.1 | -0.16 (inactive) and -0.902 (inactive) | -0.299 and -0.451 | -0.164 and -0.19 | 0.89 and -0.733 | -0.416 and -1.29 | -1.17 and 0.112 | -1.79 and -2.22 | -1.65 and -3.12 | -1.33 and -2.24 | 0.502 and -2.51 | -0.979 and -1.34 | 0.32 and -0.445 | -1.36 and -2.21 | -1.14 and -3.18 | -2.42 and -2 | 0.413 and 1.3 | -0.91 and -2.42 | -0.4 and -0.894 | -1.62 (inactive) and -1.01 (inactive)
6 | C=CCN1C(=O)[C@]2(O[C@H](CCn3cc(CCO)nn3)[C@@H]([Si](C)(C)c3ccc(OC)cc3)[C@@H]2C)c2cc(N3C(=O)c4cccc5cccc3c45)ccc21 | 0.558 and 0.668 | 0.729 (inactive) and 0.573 (inactive) | 0.0522 and 0.0259 | -0.106 and -0.162 | 0.227 and 0.417 | 1.88 and 0.772 | 0.163 and -0.46 | 1.2 and 0.787 | 0.431 and 0.191 | 1.08 and 1.06 | 0.783 and 1.59 | 1.14 and 1.08 | 0.216 and 0.369 | 0.57 and 0.583 | 0.687 and 0.0673 | 0.296 and 0.381 | -1.09 and -0.743 | 0.794 and 0.721 | 0.532 and 0.53 | -0.511 (inactive) and 0.185 (inactive)
7 | C=CCN(C(=O)C(c1cccs1)N(CCOCCO)C(=O)/C=C\C(=O)O)C(C)(C)C (stereo not given) | -0.503 and -0.823 | -0.48 (inactive) and -0.0662 (inactive) | -0.387 and -0.349 | -0.148 and -0.126 | 0.847 and 0.9 | -0.851 and 0.606 | -0.957 and 0.0378 | -1.33 and -0.246 | -2.31 and -1.58 | -1.4 and -1.67 | -1.68 and -1.56 | -1.4 and -0.488 | -1.37 and -0.35 | -0.7 and -1.15 | -2.15 and -0.795 | -1.7 and -1.19 | 1.01 and 1.41 | -1.66 and -1.83 | -1.04 and -0.022 | -1.5 (inactive) and -1.32 (inactive)
8 | C[C@@H](c1ccccc1)N1C(=O)[C@H]2[C@H]3[C@H](O)[C@H](O)CC(=O)[C@@H]3CC[C@H]2C1=O | 0.294 | 0.28 (inactive) | -0.0345 | -0.0843 | 0.149 | 0.438 | 0.727 | 0.661 | 0.433 | 0.583 | 0.338 | 0.793 | 0.866 | 0.212 | 0.605 | 1.08 | 0.792 | 1.64 | 0.108 | -1.87 (inactive)
9 | COC(=O)C1=C(C)N(Cc2ccccc2)[C@]23O[C@](C(=O)OC)(C(=O)N2[C@@H]1c1ccccc1)[C@H]1C(=O)N(C)C(=O)[C@H]13 | 0.899 and 0.489 | -0.0443 (inactive) and 0.0886 (inactive) | -0.212 and 0.0751 | -0.116 and -0.148 | 0.354 and 0.309 | 0.909 and 0.901 | 0.262 and -0.0393 | 1.19 and 0.0927 | 0.0101 and 0.385 | 1.08 and -0.174 | 0.561 and 1.01 | 1.12 and 0.878 | -0.178 and -0.0654 | 0.938 and 0.0407 | 0.368 and 0.409 | 0.219 and 0.4 | -0.993 and 1.4 | 0.817 and 1.17 | 0.638 and 0.366 | -0.576 (inactive) and -1.35 (inactive)
10 | C[C@@H]1CC[C@@H](C(=O)O)N[C@H]1c1ccc(-c2ccco2)cc1 | 0.0852 | -0.122 (inactive) | 0.0458 | -0.16 | 0.812 | 0.01 | -0.103 | 0.108 | 1.1 | 0.529 | 0.893 | -0.253 | 0.0242 | 1.02 | 1.32 | 1.14 | 1.41 | 1.18 | 0.589 | -0.906 (inactive)
